Source: PubChem
Marburg entry inh: Marburg virus entry inhibition; Marburg virus pseudotyped entry inhibition, cell reporter; Potency, µM (series often up to 37.8 µM), usual class: inhibitors; actives 1.8% (n = 300,000); AID 540276; calls by dose curve; tested in HEK293 cells
Pf growth 96h: inhibits malaria parasite growth, 96 h; actives 6.9% (n = 320,000); Potency, µM (highest dose often 28.7 µM), actives largely listed as inhibitors; P. falciparum luciferase reporter growth, 96 h
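Plates of compound plus infected erythrocytes (2% hematocrit, 0.05% parasitemia final) incubate 96 hours, 37 C, 5% CO2. Detection reagent added; reduced luminescence from the parasites' luciferase reporter flags inhibition.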
Shiga toxin inh: Shiga toxin inhibition; Vero cells, Shiga toxin protein synthesis inhibition reporter; inhibition, % at 38.7 µM; actives 9.2% (n = 290,000); AID 2315; in the data active = inhibition mostly above about 28%, no sharp cut-off; inactive = mostly below about 43%
Pf growth 48h: P. falciparum growth inhibition at 48 hours (one generation); P. falciparum luciferase growth in erythrocytes, 48 h; Potency, µM (top dose mostly 28.7 µM), usual class: inhibitors; actives 5.9% (n = 310,000)
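Here the parasites carry a stable luciferase gene and grow inside erythrocytes in Albumax-based RPMI medium with compound for one erythrocytic cycle. Activity is scored as loss of luminescent signal.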
CHX counter: counter-screen for Shiga toxin inhibitors: cycloheximide protein synthesis inhibition. actives 12% (n = 300,000). cell reporter, cycloheximide protein synthesis inhibition counterscreen. AID 2314. max response, %; in the data active = max response mostly above about 13%, no sharp cut-off; inactive = mostly below about 14%; also: read at 38.3 µM for the half of the compounds with a filed dose
Lassa entry inh: Lassa virus entry inhibition; Lassa virus pseudotype entry inhibition, cell reporter; Potency, µM (doses to about 37.9 µM), actives largely listed as inhibitors; actives 1.2% (n = 300,000); AID 540256; calls by dose curve; tested in HEK293 cells; also: nearly all actives have a fitted effect of over 50% in size
A number is an active result; - = inactive; ? = inconclusive; . = no result given; [ ] = remark or other dose. Shown are actives, neighbours in structure and some others; about 19% of the full set was active somewhere. Unless noted, calls follow the shape of the dose curve; as a rule, active = well fitted inhibition curve with a large enough effect; inconclusive = small, poorly fitted or top-dose-only effect, or another doubt; inactive = no such curve, though single readings can be large or run the other way.

SMILES | Marburg entry inh | Pf growth 96h | Shiga toxin inh | Pf growth 48h | CHX counter | Lassa entry inh
C/C(=N\NC(=O)c1c[nH]c2ccccc12)c1ccc(C)s1 | ? | - | - | ? | 25 | ?
COc1cc2ccccc2cc1C(=O)Nc1ccc(C)cn1 | . | - | 102 | - | 48 | .
Cc1csc(NC(=O)Cc2c[nH]c3ccccc23)n1 | - | - | 72.0 | - | - | ?
O=C(Nc1cccc([N+](=O)[O-])c1)c1[nH]ncc1Cl | ? | - | 97 | - | 62 | ?
COc1ccc(OC)c(CN2CCN(C(=O)c3cccc(S(=O)(=O)Nc4ccccc4OC)c3)CC2)c1 | ? | ? | . | ? | . | -
Cc1nc([N+](=O)[O-])c(SCC(N)=O)n1Cc1ccccc1 | . | - | - | - | - | .
CCOC(=O)CC(NC(=O)Cn1nnc(-c2ccccc2)n1)c1ccc(OC)cc1 (stereo unspecified) | - | - | - | - | 25 | -
CCc1nc2ccccc2c(C(=O)OCC(=O)Nc2ccc(S(=O)(=O)N3CCOCC3)cc2)c1C | ? | - | - | 9.3µM | - | ?
O=C(Nc1ccccc1)C1=C[C@@H](C2CCCCC2)C[C@@H](OCCCCO)O1 | . | - | 172.4 | - | 73.7 | .
O=C(Nc1cccc(Br)c1)c1cc2ccccc2o1 | - | - | 106 | - | 92 | ?
CC(C)C12CN3CC(C(C)C)(CN(C1)C3c1ccco1)C2=O (stereo unspecified) | - | ? | - | - | - | -
CC1(C)CC(=O)c2sc(NC(=O)c3ccco3)nc2C1 | . | - | - | . | 33 | .
CCN1CCN(c2nc(Nc3ccccc3F)nc(N)c2[N+](=O)[O-])CC1 | . | ? | - | - | - | .
CN(C)c1ccc(N=Nc2ccccc2C(=O)OCC(=O)NCC2CCCCC2)cc1 | ? | - | 72 | ? | 69 | -
Cc1ccc(Cc2nc3ccccc3[nH]2)cc1 | - | - | - | -[0.00184 µM] | - | -
Cc1ccc(Cl)cc1Nc1nn2c(=O)c3ccc(C(=O)N4CCCC(C)C4)cc3nc2s1 (stereo unspecified) | . | . | . | . | . | -
O=C(Nc1ccccc1Cl)N1CCSc2ccccc21 | . | - | - | 1.47µM | - | -
COc1ccc2cc(CN(Cc3cccnc3)Cc3nnnn3Cc3ccccc3)c(=O)[nH]c2c1 | - | - | - | ? | - | ?
COCCNC(=O)/C(C#N)=C/c1c(F)cccc1Cl | - | - | - | - | - | -
O=C(CNC(=O)c1ccccc1)OC(C(=O)Nc1cc(C(F)(F)F)ccc1Cl)c1ccccc1 (stereo unspecified) | - | 13µM | - | . | - | ?
COc1ccc(NC(=O)CSc2nc(N)c(C(=O)Nc3ccc(N(C)C)cc3)s2)cc1 | ? | . | 124 | - | - | -
COc1cc(C2C(C#N)=C(N)OC3=C2C(=O)CC(C)(C)C3)ccc1OCCN1CCOCC1 (stereo unspecified) | - | - | - | - | 20.5 | ?
Cc1ccc(NC(=O)CCN2CCN(C/C=C/c3ccccc3)CC2)cc1 | 8.91µM | . | - | ? | - | -
Cc1ccc(S(=O)(=O)N(CC(=O)Nc2cccc(N(C)S(C)(=O)=O)c2)c2ccc(Cl)c(Cl)c2)cc1 | 16µM | ? | - | 13µM | - | ?
Cc1ccc(-c2nc3ccccc3c(=O)n2NC(=S)N(C)C)cc1 | - | - | - | - | - | -
SMILES | Marburg entry inh | Pf growth 96h | Shiga toxin inh | Pf growth 48h | CHX counter | Lassa entry inh
Cc1ccc(OCC(=O)OCC(=O)NC2CCCC2)cc1C | . | - | . | - | . | .
CCC(C)[C@H](NC(=O)NCc1ccco1)C(=O)O (stereo partly specified) | - | . | - | - | - | -
COc1ccccc1C(=O)NCCSCc1ccccc1Cl | - | 2.94µM | - | 7.38µM | - | -
CCOC(=O)c1cnc2cc3c(cn2c1=O)CCCC3 | ? | ? | 55 | - | 28 | -
Cc1ccc2ccccc2c1NC(=O)Cn1nnc(-c2cccnc2)n1 | - | 0.66µM | - | - | - | -
O=C(Nc1ccc(NC(=O)c2ccco2)nc1)c1ccccn1 | ? | ? | - | - | 27.5 | ?
CN(CC(=O)Nc1cccc(F)c1)C(=O)CN1C(=O)NC2(CCCCC2)C1=O | - | ? | . | - | . | -
CCCOc1ccc(Cn2c(C)nc([N+](=O)[O-])c2SCC(O)COC)cc1[N+](=O)[O-] (stereo unspecified) | - | 10µM | - | ? | - | -
Cc1oc(-c2ccc(C(=O)NCc3ccc(F)cc3)cc2)nc1CS(=O)c1ccccc1 (stereo unspecified) | . | . | . | . | . | -
O=[N+]([O-])C(=C1Nc2ccccc2N1)C(Cl)=C(Cl)Cl | . | - | - | - | 16.5 | .
COc1ccc(OC)c(Nc2ncnc3c2cnn3-c2cccc(C)c2)c1 | ? | ? | - | - | - | ?
COc1cc2c(cc1OC)C(=Cc1ccc(N(C)C)cc1)C=C2 | - | . | . | . | . | -
CCCC(C(=O)O)n1c(O)c(C=C2N=c3ccccc3=N2)sc1=S (stereo unspecified) | ? | - | - | - | - | -
CCn1cc(Cl)c(C(=O)NNC(=O)CCn2nc(C)c([N+](=O)[O-])c2C)n1 | - | - | - | - | - | ?
O=C(Nc1ccccc1C(=O)N/N=C/c1ccncc1)c1ccccc1 | ? | ? | - | - | - | ?
O=C(NCCc1cccc(Cl)c1)c1cccnc1 | - | - | 142.5 | - | 57.0 | -
